Most compounds without a hit are left out; they make up all but 6.6% or so of the library.
KB-3-1 cytotox – KB-3-1 parental cell cytotoxicity; Potency, µM (highest dose often 46.1 µM), hits mostly cytotoxic; hit rate 1.4% among 400,000; AID 1347075; KB-3-1 viability, CellTiter-Glo ATP luminescence, 72 h; note: % is set by controls: 0 for no effect and ±100 for the full control effect; nearly all actives have a fitted effect of over 60% in size
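Cytotoxicity in the drug-sensitive parental line KB-3-1 was scored as loss of CellTiter-Glo luminescence following 72 h incubation with compound. Values come from curve fitting of normalized concentration-response data.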
HepG2 tox-1 – kills HepG2 cells in TGF-b inhibitor counter-screen | HepG2 CAGA-GFP viability, ATP luminescence, 18 h | Potency, µM (doses to about 46.1 µM), for the others: at the top dose activity change, negative = cytotoxicity, hits mostly cytotoxic | hit rate 0.76% among 410,000
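HepG2 CAGA-GFP cells (1000/well, DMEM with 1% FBS) received compound, then TGF-beta at 500 pg/mL final, and were incubated 18 hours at 37 degrees C. Viability was read by CellTiter-Glo luminescence. Media-only wells were set as complete cell-killing and DMSO as no toxicity.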
HT1080 IDH1KD tx – HT-1080 IDH1 knockdown cell toxicity (counter line); HT-1080 IDH1 knockdown viability, ATP luminescence, 48 h; Potency, µM (series often up to 46.1 µM), without a hit: at the top dose activity, negative = toxicity, actives largely listed as cytotoxic; hit rate 2% among 360,000; AID 686971;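 note: 0% = DMSO wells and -100% = cell-free medium wells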
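Cytotoxicity counter-line: IDH1KD HT-1080, 48 h, CellTiter-Glo. Curves classed by r2, magnitude and activity.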
KB-V1 cytotox – kills drug-selected multidrug resistant KB-V1 cells; AID 1347076; Potency, µM (top dose mostly 46.1 µM), hits mostly cytotoxic; KB-V1 MDR cells viability, CellTiter-Glo, 72 h; hit rate 3.4% among 400,000; note: % is set by controls: 0 for no effect and ±100 for the full control effect; nearly all actives have a fitted effect of over 60% in size
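Cells of the MDR subline KB-V1 are plated, dosed with compound at multiple concentrations, and incubated 72 h at 37 degrees C; CellTiter-Glo is then added and luminescence read after 10 min.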
TGFb inhibitor – blocks TGF-b signaling; AID 588855; HepG2 CAGA-GFP TGF-b/SMAD3 reporter, GFP fluorescence, 18 h; TGF-beta stimulated, 500 pg/mL final; hit rate 1.2% among 410,000; Potency, µM (highest dose often 46.1 µM), for the others: at the highest dose activity, negative = inhibition, usual class: inhibitors; note: % is set by controls: 0 for no effect and ±100 for the full control effect; nearly all actives have a fitted effect of over 65% in size
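Read-out: total well GFP (ex488/em500-530) summed from mean per-cell fluorescence. Cells: HEPG2 CAGA-GFP, 1% FBS DMEM, 18 h at 37 degrees C with 500 pg/mL final TGF-beta. Unstimulated wells served as the full-inhibition control; stimulated DMSO wells = 0%.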
HT1080-NT tox – kills 2HG-producing HT-1080-NT fibrosarcoma cells. HT-1080-NT fibrosarcoma viability, CellTiter-Glo ATP luminescence, 48 h. Potency, µM (highest dose often 46.1 µM), for inactives: at the top dose activity, negative = less viability, hits mostly cytotoxic. hit rate 1.6% among 360,000;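 note: NT is the 2HG producing partner of a matched IDH1 knockdown line; 0% = DMSO-treated cells and -100% = media-only wells without cells; nearly all actives have a fitted effect of over 55% in size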
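Read-out is CellTiter-Glo luminescence after 10 minutes at room temperature, following 48 hours' compound treatment of HT-1080-NT cells (750 cells/well, RPMI, 5% FBS, 37 degrees C).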
TGFb confirm – confirmation of TGF-b signaling inhibitors in HepG2 reporter cells; shares compounds with TGFb inhibitor; HepG2 CAGA-GFP TGF-b reporter, GFP fluorescence, 18 h; cells stimulated with TGF-beta, 500 pg/mL; Potency, µM (series often up to 46.1 µM), without a hit: top-dose activity, negative = inhibition, most hits filed as inhibitors; hit rate 63% among 1,600; AID 720534; note: % is set by controls: 0 for no effect and ±100 for the full control effect; nearly all actives have a fitted effect of over 65% in size
HepG2 tox-2 – HepG2 cytotoxicity, TGF-b inhibitor counterscreen; shares compounds with TGFb inhibitor; Potency, µM (doses to about 46.1 µM), for the others: at the top dose activity, negative = cytotoxicity, hits mostly inhibitors; hit rate 27% among 1,600; HepG2 CAGA-GFP viability, ATP luminescence, 18 h; cells stimulated with TGF-beta, 500 pg/mL; AID 720535; note: % is set by controls: 0 for no effect and ±100 for the full control effect; nearly all actives have a fitted effect of over 70% in size
CCL64 TGFb inh – TGF-b inhibition, CCL64 orthogonal assay | shares compounds with TGFb inhibitor | CCL64 CAGA-GFP reporter, TGF-b stimulated, GFP fluorescence, 18 h | Potency, µM (series often up to 46.1 µM), for the others: at the top dose activity, negative = inhibition, usual class: inhibitors | hit rate 41% among 1,600 | AID 720536; note: nearly all actives have a fitted effect of over 65% in size
TGFb COP inh – validation of TGF-b inhibitors in HepG2 COP promoter reporter | hit rate 3% among 1,600 | HepG2 COP-GFP TGF-b reporter, GFP fluorescence, 18 h; cells stimulated by added recombinant TGF-beta | shares compounds with TGFb inhibitor | Potency, µM (highest dose often 46.1 µM), inactives show at the top dose activity, negative = inhibition, actives largely listed as inhibitors; note: nearly all actives have a fitted effect of over 70% in size
Active calls of the source: *. Calls come from the whole dose curve; as a rule, active = well fitted curve in the direction sought with a large enough effect; inconclusive = small, poorly fitted or top-dose-only effect, or another doubt; inactive = no such curve, though single readings can be large; an effect the other way counts as inactive or inconclusive. Potency is the fitted concentration of half-maximal effect.

Results for CCOC(=O)N1CCC(NC(=O)c2ccc3c(c2)N=C(CC)c2cc(C)ccc2S3)CC1 ?
KB-3-1 cytotox: 7.3µM*; HepG2 tox-1: -6%; HT1080 IDH1KD tx: 5.8µM*; KB-V1 cytotox: inconclusive; TGFb inhibitor: 16µM*; HT1080-NT tox: inconclusive; TGFb confirm: 12µM*; HepG2 tox-2: -19%; CCL64 TGFb inh: inconclusive; TGFb COP inh: 26%

Results for Cc1ccc(C2(c3ccccc3)NC(=O)N(CC(=O)NCc3ccccc3)C2=O)cc1C (stereo not drawn) ?
KB-3-1 cytotox: inconclusive; HepG2 tox-1: -28%; HT1080 IDH1KD tx: -17%; KB-V1 cytotox: inactive; TGFb inhibitor: 11µM*; HT1080-NT tox: -20%; TGFb confirm: 7.3µM*; HepG2 tox-2: inconclusive; CCL64 TGFb inh: inconclusive; TGFb COP inh: 42%

What do the screens show for `Oc1ccc(CN2CCC(Cc3ccccc3)CC2)c2cccnc12`?
KB-3-1 cytotox: 23µM*; HepG2 tox-1: -38%; HT1080 IDH1KD tx: 5.8µM*; KB-V1 cytotox: inconclusive; TGFb inhibitor: 7.1µM*; HT1080-NT tox: inconclusive; TGFb confirm: inconclusive; HepG2 tox-2: inconclusive; CCL64 TGFb inh: 2.6µM*; TGFb COP inh: 19%

Results for COc1ccc(C2=NC3(CCCCCC3)N(CC(=O)Nc3cccc(Cl)c3)C2=O)cc1 ?
HepG2 tox-1: -25%

Results for Cc1ccc(Nc2nc(NCc3cccs3)nc3ccsc23)c(C)c1 ?
KB-3-1 cytotox: inconclusive; HepG2 tox-1: -26%; HT1080 IDH1KD tx: inconclusive; KB-V1 cytotox: inconclusive; TGFb inhibitor: 13µM*; HT1080-NT tox: inconclusive; TGFb confirm: 6.5µM*; HepG2 tox-2: inconclusive; CCL64 TGFb inh: inconclusive; TGFb COP inh: 58%

What do the screens show for `CCOC(=O)N1CCc2c(sc3c2c(=O)n(Cc2ccccc2)c(=O)n3Cc2c(F)cccc2Cl)C1`?
HepG2 tox-1: -30%; TGFb inhibitor: -41%

What do the screens show for `COc1ccc(C(=O)/C(=C/O)N=Nc2ccc(F)cc2)cc1`?
KB-3-1 cytotox: inactive; HepG2 tox-1: -38%; HT1080 IDH1KD tx: inconclusive; KB-V1 cytotox: inactive; TGFb inhibitor: inconclusive; HT1080-NT tox: inconclusive

What do the screens show for `COc1ccc([C@H]2CC(=O)C=C(c3cccc(Br)c3)C2)cc1OC`?
KB-3-1 cytotox: inconclusive; HepG2 tox-1: 12%; HT1080 IDH1KD tx: -29%; KB-V1 cytotox: inactive; TGFb inhibitor: 4.5µM*; HT1080-NT tox: -28%; TGFb confirm: inconclusive; HepG2 tox-2: -28%; CCL64 TGFb inh: inconclusive; TGFb COP inh: 28%

What do the screens show for `COc1ccc(CC(=O)Nc2sc3c(c2C(=O)Nc2c(C)cccc2C)CCCCC3)cc1`?
KB-3-1 cytotox: inconclusive; HepG2 tox-1: -7%; KB-V1 cytotox: inconclusive; TGFb inhibitor: 0%

How did Cc1ccc(CNCC(O)(c2ccc(F)cc2)c2ccc(F)cc2)cc1 do in these assays?
KB-3-1 cytotox: inactive; HepG2 tox-1: -112%; HT1080 IDH1KD tx: -17%; KB-V1 cytotox: inactive; TGFb inhibitor: inconclusive; HT1080-NT tox: -21%

How did O=C1CCCC2=C1C1(CCCC1)N=C(Nc1nc3cc(Cl)ccc3o1)N2 do in these assays?
KB-3-1 cytotox: inactive; KB-V1 cytotox: inconclusive

How did COc1cc(OC)cc(C(=O)NCCCCCCNC(=O)c2cc(OC)cc(OC)c2)c1 do in these assays?
KB-3-1 cytotox: inactive; HepG2 tox-1: -31%; HT1080 IDH1KD tx: -2%; KB-V1 cytotox: 18µM*; TGFb inhibitor: -81%; HT1080-NT tox: -7%; TGFb confirm: -12%; HepG2 tox-2: -7%; CCL64 TGFb inh: 6%; TGFb COP inh: 3%

Results for COc1ccc(Cl)cc1C(=O)NCc1ccco1 ?
KB-3-1 cytotox: inactive; HepG2 tox-1: 0%; HT1080 IDH1KD tx: 11%; KB-V1 cytotox: inactive; TGFb inhibitor: 0%; HT1080-NT tox: 8%

What do the screens show for `COc1ccc(NC(=O)CCCSc2nc(-c3ccco3)cc(C(F)(F)F)n2)cc1OC`?
KB-3-1 cytotox: inactive; HepG2 tox-1: -4%; HT1080 IDH1KD tx: -25%; KB-V1 cytotox: inactive; TGFb inhibitor: inconclusive; HT1080-NT tox: -24%; TGFb confirm: inconclusive; HepG2 tox-2: -11%; CCL64 TGFb inh: -28%; TGFb COP inh: 3%

Results for Cc1nn(C)c2ncc(C(=O)c3cc(F)ccc3O)cc12 ?
KB-3-1 cytotox: inactive; HepG2 tox-1: -11%; HT1080 IDH1KD tx: -8%; KB-V1 cytotox: inactive; TGFb inhibitor: inconclusive; HT1080-NT tox: -2%

How did COc1ccc(/C=C2/CCC(CN3CCOCC3)C2=O)cc1 (stereo not drawn) do in these assays?
KB-3-1 cytotox: inconclusive; HepG2 tox-1: 11µM*; HT1080 IDH1KD tx: 6.5µM*; KB-V1 cytotox: inconclusive; TGFb inhibitor: 5µM*; HT1080-NT tox: inconclusive; TGFb confirm: 4.6µM*; HepG2 tox-2: 3.7µM*; CCL64 TGFb inh: 4.6µM*; TGFb COP inh: 16µM*

Compound activity (PubChem)
